Shown are actives, neighbours in structure and some others; about 4.2% of the full set was active somewhere.
TIM10 inh: growth inhibitors of TIM10 yeast strain; S. cerevisiae TIM10 strain growth, BacTiter-Glo luminescence, 24 h; inhibition, % at 10 µM; 330,000 tested, 1.4% active;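 active = inhibition of 40% or more at the single tested concentration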;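 note: wild-type TIM10 isogenic control strain grown at permissive 25 °C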
tim23-1 inh: tim23-1 yeast growth inhibition. S. cerevisiae tim23-1 growth, BacTiter-Glo luminescence, 24 h. inhibition, % at 20 µM. 330,000 tested, 1.3% active. AID 463212;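 active = growth inhibition of the mutant yeast at or above 50%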;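 note: temperature-sensitive mutant grown at 25 °C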
NALP1 yeast inh: blocks the NALP1 inflammasome reconstituted in yeast. inhibition, % at 10 µM. S. cerevisiae NALP1/ASC/caspase-1 growth, X-gal OD620, 72 h. 280,000 tested, 0.61% active. AID 2071; in the data active = inhibition mostly above about 24%, no sharp cut-off; inactive = mostly below about 32%
tim10-1 inh: tim10-1 yeast growth inhibition. S. cerevisiae tim10-1 ts strain growth, BacTiter-Glo, 24 h. inhibition, % at 20 µM. 330,000 tested, 2.2% active. AID 463190;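 active = inhibition of at least 40%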;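 note: mutant grown at 25 °C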
NLRP3 yeast inh: NALP3 inhibition in yeast; Yeast reconstituted NLRP3/ASC/caspase-1, beta-gal luminescence, 24 h; inhibition, % at 10 µM; 330,000 tested, 0.39% active; AID 2825;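 active = inhibition of 50% or more; inactive = inhibition below 50%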
PfHsp90 set2: growth inhibition of yeast expressing Plasmodium Hsp90. S. cerevisiae expressing PfHsp90, BacTiter-Glo ATP, 48 h; yeast lacking PDR1 and PDR3 efflux regulators. inhibition, % at 9.4 µM. 310,000 tested, 0.32% active. AID 504621;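 active = every replicate shows inhibition above about 80%, whatever the replicate mean, limit read from the data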
NALP3 confirm: NALP3 inhibition confirmation in yeast | shares compounds with NLRP3 yeast inh | yeast expressing human NALP3, luminescence | inhibition, % at 10 µM | 1,300 tested, 81% active; in the data active = inhibition above about 48%
Casp1-ASC yeast: caspase-1-ASC yeast counter-screen hit; 1,000 tested, 66% active; shares compounds with NLRP3 yeast inh; inhibition, % at 10 µM; AID 488784; yeast expressing Caspase-1-ASC, luminescence counter screen
NALP3 retest: confirmation retest of NALP3 inhibitors in yeast; inhibition, % at 10 µM; 1,000 tested, 53% active; shares compounds with NLRP3 yeast inh; yeast expressing human NALP3, luminescence read-out
Large screens that a line does not name were inactive (follow-up assays come after a bar, where shown). Cut-off read from the data, not from the text of the source, unless noted: active = inhibition above about 50%; inactive = the rest.

COc1ccc(CNC(=O)CN(C(=O)CCC(=O)Nc2nccs2)c2ccc3c(c2)OCO3)cc1	none
Cc1cc(C(=O)CN2C(=O)c3ccccc3S2(=O)=O)c(C)n1-c1ccccc1	none
Fc1ccc(-c2nnn(Cc3nc4ccccc4s3)n2)cc1	NLRP3 yeast inh 54 | NALP3 confirm 65 | Casp1-ASC yeast inactive | NALP3 retest inactive
COc1ccc(C2=NS(=O)(=O)N(C)C(C(=O)Nc3ccc(F)cc3F)=C2)cc1	none
CN(C)c1ncnc2sc(-c3ccccc3)cc12	NLRP3 yeast inh 65 | NALP3 confirm 75 | Casp1-ASC yeast inactive | NALP3 retest inactive
CCCN1C(=O)C2(C(C(=O)c3ccc(C)o3)=C(O)C(=O)N2CCCOC)c2ccccc21 (stereo not given)	none (no result: NALP1 yeast inh)
O=C1C(Nc2ccccc2)=C/C(=N/S(=O)(=O)c2cccs2)c2ccccc21	none (no result: TIM10 inh, tim23-1 inh, tim10-1 inh, NLRP3 yeast inh)
CC1CCCN(c2ncnc3c2cnn3-c2ccccc2)C1 (stereo not given)	NLRP3 yeast inh 54 | NALP3 confirm 62
O=c1oc2ccccc2cc1-c1ccc(O)cc1	NLRP3 yeast inh 52 | NALP3 confirm inactive
Cc1cc2n(n1)C(c1cn(-c3ccccc3)nc1C)Nc1ccccc1-2 (stereo not given)	none (no result: PfHsp90 set2)
CCOC(=O)c1c(-c2ccccc2)nc2ccccn12	NALP1 yeast inh 87, NLRP3 yeast inh 97 | NALP3 confirm 99 | Casp1-ASC yeast 99 | NALP3 retest 99
O=C(N/N=C/c1ccoc1)c1ccccc1F	none
COc1cc(/C=C2\C(=O)ON=C2c2ccc(Cl)cc2)ccc1O	none (no result: NALP1 yeast inh, PfHsp90 set2)
CC(=O)c1c(C)[nH]c(C(=O)CN2CCN(S(=O)(=O)c3ccccc3[N+](=O)[O-])CC2)c1C	none (no result: NALP1 yeast inh)
O=C1c2ccsc2SCCN1Cc1ccc(Cl)cc1	NLRP3 yeast inh 79 | NALP3 confirm 83 | Casp1-ASC yeast 88 | NALP3 retest 80
CCCCCCCCCC(=O)N1c2ccccc2NC(=O)C1CC(=O)Nc1ccc(C(=O)O)cc1 (stereo not given)	none
CC(C)Nc1ncnc2c1cnn2-c1ccccc1	NLRP3 yeast inh 58 | NALP3 confirm 65 | Casp1-ASC yeast inactive | NALP3 retest inactive
Cn1cc(/C(Cc2ccccc2)=N\O)c2ccccc21	NLRP3 yeast inh 56 | NALP3 confirm 68 | Casp1-ASC yeast inactive | NALP3 retest inactive
CC(=O)Oc1ccccc1C(=O)Nc1ccccc1	NLRP3 yeast inh 52 (no result: NALP1 yeast inh) | NALP3 confirm 68 | Casp1-ASC yeast inactive | NALP3 retest inactive
Cc1cc(C(=O)COc2cccnc2[N+](=O)[O-])c(C)n1Cc1cccs1	none
Cc1ccc(C(=O)NC(=S)NNC(=O)c2ccccc2O)cc1	NLRP3 yeast inh 53 | NALP3 confirm 56 | Casp1-ASC yeast inactive | NALP3 retest inactive
O=C(c1ccco1)N1CCN(c2c([N+](=O)[O-])nn(-c3ccc(Cl)cc3)[n+]2[O-])CC1	none
CCCc1cnc(N2CCN(C(=O)c3c(-c4ccccc4)noc3C)CC2)nc1	none
COc1cc(/C=C/C(=O)OCC(=O)Nc2ccc([N+](=O)[O-])cc2)ccc1O	none
CCOc1ccc(CSCCNC(=S)Nc2ccc(OC)cc2)cc1	NLRP3 yeast inh 68 | NALP3 confirm 64 | Casp1-ASC yeast inactive | NALP3 retest inactive
CC12CCC(C(NC(=S)NN)C1=O)C2(C)C (stereo not given)	none (no result: TIM10 inh, tim23-1 inh, NALP1 yeast inh, tim10-1 inh, NLRP3 yeast inh)
O=C(Oc1cccc2ccccc12)c1ccco1	none
COc1ccccc1/C=C/C(=O)NCC(=O)N=Nc1c(O)[nH]c2ccccc12	none
Cc1ccc(CN2CCSc3sccc3C2=O)cc1	NALP1 yeast inh 26, NLRP3 yeast inh 81 | NALP3 confirm 74 | Casp1-ASC yeast 89 | NALP3 retest 77
COC(=O)N[C@H](CC(C)=O)c1ccccc1	none (no result: PfHsp90 set2)
Cc1ccc(C(=O)N2CCN(c3ccc(C(F)(F)F)cn3)CC2)cc1	none
Cc1ccc(N2C(=O)C3N=NN(CC(=O)N4N=C(c5ccccc5)CC4c4ccccc4)C3C2=O)cc1 (stereo not given)	NLRP3 yeast inh 65 | NALP3 confirm 61 | Casp1-ASC yeast inactive | NALP3 retest inactive
Clc1ccccc1-c1nnc2n1CCCCC2	none
Cc1ccccc1OCC(=O)N1CCN(C(=O)COc2ccccc2C)CC1	none
Clc1ccc(-c2nnn(Cc3nc4ccccc4s3)n2)cc1	none
C=CCN(c1ccccc1C(=O)NCC(=O)O)S(=O)(=O)c1ccccc1C	none
O=S(=O)(/N=S1\CC=CCN1S(=O)(=O)c1ccccc1)c1ccccc1 (stereo not given)	none (no result: TIM10 inh, tim23-1 inh, NALP1 yeast inh, tim10-1 inh, NLRP3 yeast inh)
CN(CC(=O)Nc1ccc(C#N)cc1)Cc1ccc(Cl)cc1Cl	NLRP3 yeast inh 65 | NALP3 confirm 59 | Casp1-ASC yeast 59 | NALP3 retest inactive
O=C(Nc1ccccc1)c1ccc2c(c1)OCCO2	none
CCN1CCN(c2ccc(Cl)cc2NC(=O)c2ccc(-n3nc(C)cc3C)cc2)CC1	NLRP3 yeast inh 51 (no result: NALP1 yeast inh) | NALP3 confirm inactive | Casp1-ASC yeast inactive | NALP3 retest inactive
COc1ccc(OC)c(S(=O)(=O)n2nnc3cc(Cl)ccc32)c1	none
Cc1ccc(Nc2cc(C)c3c(O)cccc3n2)cc1C	none (no result: NALP1 yeast inh)
O=C(Nc1ccc(F)cc1)C1(S(=O)(=O)c2ccc(Cl)cc2)CC1	NLRP3 yeast inh 55 | NALP3 confirm 75 | Casp1-ASC yeast inactive | NALP3 retest inactive
C=CCSc1nc(O)c(CC)c(=O)n1C(C)CC (stereo not given)	none (no result: PfHsp90 set2)
O=c1c2c(nc3n1CCCCC3)-c1ccccc1CC21CCCC1	none
CN(C)c1ccc(C(=O)/C=C/c2ccccc2)cc1	NLRP3 yeast inh 53 | NALP3 confirm 72 | Casp1-ASC yeast inactive | NALP3 retest inactive
Cc1ccc(C(=O)NNC(=S)NC(=O)c2ccc(Cl)cc2Cl)cc1	NLRP3 yeast inh 51 | NALP3 confirm 66 | Casp1-ASC yeast 50 | NALP3 retest inactive
O=C(CCl)Nc1cc(-c2ccccc2)nn1-c1ccccc1	NALP1 yeast inh 77, NLRP3 yeast inh 55 | NALP3 confirm 66 | Casp1-ASC yeast 78 | NALP3 retest 69
O=C1c2ccsc2SCCN1Cc1ccc(F)cc1	NLRP3 yeast inh 65 | NALP3 confirm 72 | Casp1-ASC yeast 63 | NALP3 retest inactive
CC1CC(C)CN(S(=O)(=O)c2cc3c(cc2Cl)NC(=O)CO3)C1 (stereo not given)	none
O=C(C1CCN(S(=O)(=O)c2ccc(Br)s2)CC1)N1CCc2ccccc21	NLRP3 yeast inh 55 | NALP3 confirm 64 | Casp1-ASC yeast 61 | NALP3 retest inactive
O=C(Nc1ccc(Cl)cc1)Nc1ccc(Cl)c(Cl)c1	NLRP3 yeast inh 72 (no result: NALP1 yeast inh, PfHsp90 set2) | NALP3 confirm 72 | Casp1-ASC yeast inactive | NALP3 retest inactive
COc1cc(Cn2c(=O)c3c(OC)c(C)cnc3n(C)c2=O)cc(OC)c1	none
Cc1cccc(NC(=O)c2cnc3sccn3c2=O)c1	NLRP3 yeast inh 56 | NALP3 confirm 66 | Casp1-ASC yeast 52 | NALP3 retest inactive
CN(CCc1ccccn1)C(=O)Nc1ccc(Cl)cc1	none

Bioassay records as filed in PubChem BioAssay.
